Laboratory results taken from ChEMBL document CHEMBL1201862, “PubChem BioAssay data set” (2004).
Values joined by “and” are separate entries in the source; they are usually repeats but may differ in a detail not shown here. Equal entries are not always repeated. The whole screen tested about 400,000 compounds, of which about 2,100 (0.53%) were called active. Inconclusive results (about 14%) are left out. This is one part of a sample in which actives are shown more often than they occur. How the calls were made is not given here.

Target: Ataxin-2 (Homo sapiens) (UniProt Q99700)
Sequence (Q99700 whole entry): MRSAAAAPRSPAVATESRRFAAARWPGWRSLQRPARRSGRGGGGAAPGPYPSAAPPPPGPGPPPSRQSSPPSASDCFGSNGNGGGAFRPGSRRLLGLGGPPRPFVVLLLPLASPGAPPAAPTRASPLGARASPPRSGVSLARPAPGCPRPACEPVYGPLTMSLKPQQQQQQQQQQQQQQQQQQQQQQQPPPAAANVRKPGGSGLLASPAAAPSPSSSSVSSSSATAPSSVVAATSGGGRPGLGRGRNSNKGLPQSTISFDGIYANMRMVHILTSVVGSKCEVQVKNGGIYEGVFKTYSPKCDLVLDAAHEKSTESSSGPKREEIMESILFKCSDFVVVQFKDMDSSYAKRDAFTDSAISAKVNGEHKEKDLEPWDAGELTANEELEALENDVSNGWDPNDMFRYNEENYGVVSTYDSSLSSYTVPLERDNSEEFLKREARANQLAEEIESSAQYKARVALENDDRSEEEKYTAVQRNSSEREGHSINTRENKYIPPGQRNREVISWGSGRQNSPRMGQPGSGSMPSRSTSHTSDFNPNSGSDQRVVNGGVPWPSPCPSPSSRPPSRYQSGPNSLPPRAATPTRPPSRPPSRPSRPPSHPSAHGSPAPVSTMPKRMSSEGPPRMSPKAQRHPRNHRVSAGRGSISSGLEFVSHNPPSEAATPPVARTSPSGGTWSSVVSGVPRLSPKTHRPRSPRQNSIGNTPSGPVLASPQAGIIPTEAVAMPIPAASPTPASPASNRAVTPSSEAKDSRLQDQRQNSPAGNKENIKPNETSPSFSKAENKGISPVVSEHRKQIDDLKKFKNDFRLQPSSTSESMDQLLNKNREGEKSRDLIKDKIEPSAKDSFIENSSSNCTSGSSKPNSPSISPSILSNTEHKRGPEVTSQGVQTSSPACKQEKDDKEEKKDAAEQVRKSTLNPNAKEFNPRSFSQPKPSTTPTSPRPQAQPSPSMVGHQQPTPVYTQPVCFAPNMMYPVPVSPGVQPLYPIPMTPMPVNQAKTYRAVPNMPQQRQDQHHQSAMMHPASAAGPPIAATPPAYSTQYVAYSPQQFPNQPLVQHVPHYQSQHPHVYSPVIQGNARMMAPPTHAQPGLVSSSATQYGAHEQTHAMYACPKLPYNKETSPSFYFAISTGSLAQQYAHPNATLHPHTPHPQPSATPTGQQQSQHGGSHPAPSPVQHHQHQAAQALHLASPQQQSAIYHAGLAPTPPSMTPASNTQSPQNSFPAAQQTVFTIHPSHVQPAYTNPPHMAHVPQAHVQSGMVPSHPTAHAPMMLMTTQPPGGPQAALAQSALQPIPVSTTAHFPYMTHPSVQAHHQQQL
Test: qHTS for Inhibitors of ATXN expression.
Assay type: functional

Row | SMILES | Potency
1 | Clc1ccc(SCc2csc(N3CCOCC3)n2)cc1 | inactive
2 | O=C1c2ccccc2C(=O)c2c(NCCCN(CCO)CCO)cccc21 | 26.7 µM (active)
3 | CCOc1ccc2nc(N3C(=O)/C(=C/c4ccc(Cl)cc4)NC3=S)sc2c1 | inactive
4 | O=c1nc2ccc(Cl)cn2c2ccc(S(=O)(=O)N3CCOCC3)cc12 | inactive
5 | CCN(CC)c1ccc(C(=C2C=CC(=[N+](CC)CC)C=C2)c2ccc(N(CC)CC)cc2)cc1 | 10 µM (active)
6 | Nc1ccc(OC(=O)Nc2ccc(O)cc2)cc1 | inactive
7 | O=[N+]([O-])c1ccc(C2=NN(c3ccccc3)C(c3ccco3)C2)cc1 (stereo unspecified) | inactive
8 | COc1ccc(CNC(=O)COC(=O)c2ccc(OCC3CCCO3)cc2)cc1 (stereo unspecified) | inactive
9 | N#Cc1c(-c2ccccc2)cc(C2CC2)nc1SCC(=O)c1cccs1 | inactive
10 | CCCNC1=C(N(C(C)=O)c2cccc(F)c2)C(=O)c2ccccc2C1=O | 31.6 µM (active)
11 | CC[C@@H]1Cc2cc(O)ccc2C2=C1c1ccc(O)cc1C[C@H]2CC | 39.8 µM (active) and 22.4 µM (active)
12 | CCN(CC)CCn1c(C)nc2c(sc3nc4c(cc32)COC(C)(C)C4)c1=O | inactive
13 | NNC(=O)c1oc2ccccc2c1-n1cccc1 | inactive
14 | CC(C)c1ccc(Nc2c(-c3ccccc3O)nc3cnccn23)cc1 | 39.8 µM (active)
15 | COc1ccc(CC(=O)NC2CCCc3ccccc32)cc1 (stereo unspecified) | inactive
16 | CCCCCCCNC(=O)C1(CC2CC(c3cccc(Br)c3)=NO2)CCNCC1 (stereo unspecified) | 31.6 µM (active)
17 | CC(=O)C1=C(C)NC(SCC(=O)Nc2nc3ccccc3s2)=C(C#N)C1c1ccc(Cl)cc1 (stereo unspecified) | inactive
18 | O=C(Cn1cc(/C=C\[N+](=O)[O-])c2ccccc21)Nc1ccccc1 | 35.5 µM (active)
19 | O=C(CCn1c(=S)oc2ccccc21)Nc1ccccc1F | inactive
20 | COc1ccccc1NC(=O)CSc1nnc(-c2ccoc2C)o1 | inactive
21 | O=C(Cc1cccs1)N1CCN(S(=O)(=O)c2ccc(Cl)c(C(F)(F)F)c2)CC1 | inactive
22 | CCCC/C=C1/CCC(CN(C)C)C1=O (stereo unspecified) | 37.7 µM (active)

Row | SMILES | Potency
23 | O=C1/C(=C/c2ccccc2Cl)SC(=S)N1CCCC(=O)N(CCO)c1ccccc1 | 31.6 µM (active)
24 | CN(C)c1ccc(C2C3CCCc4ccccc4C3=NN2C)cc1 (stereo unspecified) | inactive
25 | O=C(NCc1ccc2c(c1)OCO2)c1nc(Cn2ccc([N+](=O)[O-])n2)no1 | inactive
26 | COc1cc(OC)c2cc(C(=O)N/N=C/c3ccccc3O)[nH]c2c1 | inactive
27 | CSc1c(C#N)c(O)nc2c1CCc1ccccc1-2 | inactive
28 | CCOc1ccccc1NC(=O)CN1C(=O)COc2ccccc21 | inactive
29 | C=CCN(c1ccccc1)S(=O)(=O)c1cccc(C(=O)Oc2ccc3c(C)cc(=O)oc3c2)c1 | inactive
30 | COc1ccc(C)cc1NC(=O)C1CCCN1S(=O)(=O)c1ccccc1F (stereo unspecified) | inactive
31 | COc1cc2c(cc1OC)C(C)N(S(=O)(=O)c1cnc(Cl)c(Cl)c1)CC2 (stereo unspecified) | 12.6 µM (active)
32 | O=C(Nc1nc[nH]n1)c1cccc(S(=O)(=O)N2CCOCC2)c1 | inactive
33 | Cc1cccc(-c2ccc3[nH]c4c(c3c2)CCN2C[C@@H]([C@H](C)O)[C@@H](N(C)C(=O)Nc3ccc(F)cc3)C[C@@H]42)c1 | 25.1 µM (active)
34 | Cc1cc(/C=C(\C#N)C(=O)NC2CCCCCC2)c(C)n1C | inactive
35 | CCN(CC)S(=O)(=O)c1ccc(NC(=O)c2ccc3c(=O)n4c(nc3c2)CCCCC4)cc1 | 11.2 µM (active)
36 | COc1cccc(OCC(=O)Nc2ccccc2-c2ccccc2)c1 | inactive
37 | CCN(CC)c1ccc(/C=C/c2ccc3ccc(OC)cc3[n+]2CC)cc1 | 2.82 µM (active)
38 | CCc1cccc2c1Sc1ccccc1CC2N1CCNCC1 (stereo unspecified) | 39.8 µM (active)
39 | Oc1cccc(Nc2c3ccccc3nc3ccccc23)c1 | inactive
40 | Cc1ccc(-c2nc3ccc(C)cn3c2Cc2cccc(F)c2)cc1 | 35.5 µM (active)
41 | CCOC(=O)CC1(C)c2nc(NC(C)=O)sc2Cc2sc(NC(C)=O)nc21 | inactive
42 | COc1ccc(NC(=O)c2c(NCc3cccc(F)c3)sc3c2CCC3)c(OC)c1 | 25.1 µM (active)
43 | Cc1c(-c2ccc(Cl)cc2)c(=O)oc2c(CN3CCCC3)c(O)ccc12 | inactive
44 | CN(C)S(=O)(=O)c1ccc(Cl)c(C(=O)Nc2cccc([N+](=O)[O-])c2)c1 | inactive

Row | SMILES | Potency
45 | CC(NC(=O)c1cc2c(=O)n3ccccc3nc2n(CC2CCCO2)c1=N)c1ccccc1 (stereo unspecified) | inactive
46 | COc1ccc(NS(=O)(=O)c2cc3c(cc2C)N(C)CCO3)c(OC)c1 | inactive
47 | CCOc1ccc(C(=O)COC(=O)Cn2cnc3c2c(=O)n(C)c(=O)n3C)cc1 | inactive
48 | CC(C)C(=O)NNC(=O)CSc1nnc(-c2ccccc2)c(-c2ccccc2)n1 | inactive
49 | O=C(NCCN1C(=O)S/C(=C\c2ccc(Cl)c([N+](=O)[O-])c2)C1=O)C1=COCCO1 | 25.1 µM (active)
50 | C=CCn1c(SCCN2C(=O)c3ccccc3C2=O)nc2scc(-c3ccc(F)cc3)c2c1=O | inactive
51 | Oc1ccc2nnc3c(Br)cnn3c2c1 | inactive
52 | Cc1ccccc1NC(=O)Nc1nnc(Cc2ccc([N+](=O)[O-])cc2)s1 | 11.2 µM (active)
53 | CN(C)c1ccc(C=Cc2cnccn2)cc1 | inactive
54 | COc1ccc(/C=C2\SC(=S)N(NS(=O)(=O)c3ccccc3)C2=O)c(OC)c1 | 39.8 µM (active)
55 | COc1ccc(CNc2nc3ccccc3n2C(C)C)cc1 | inactive
56 | CCCOc1ccc(-c2nn(-c3ccccc3)cc2/C=C2\SC(N)=NC2=O)cc1 | inactive
57 | CC1CCN(S(=O)(=O)c2ccc3c4c2CC(=O)N4CC(C)S3)CC1 (stereo unspecified) | 31.6 µM (active)
58 | CSCCC1NC(=O)N(CC(=O)Nc2ccc(Br)cc2Br)C1=O (stereo unspecified) | inactive
59 | CN1CCN(S(=O)(=O)c2ccc(Sc3nnnn3-c3ccccc3)c([N+](=O)[O-])c2)CC1 | 39.8 µM (active)
60 | CCSc1ccc(-c2nn(-c3ccccc3)cc2/C=C(/C#N)C(=O)NC)cc1 | inactive
61 | O=C1/C(=C/c2cccc(Cl)c2)CSc2sccc21 | inactive
62 | O=C(Cn1cnc2ccccc21)N1CCN(S(=O)(=O)c2ccccc2)CC1 | inactive
63 | COc1ccc(C(C(=O)NC2CCCC2)N(C(=O)c2ccco2)c2cc3c(cc2C(C)=O)OCO3)cc1 (stereo unspecified) | inactive
64 | O=S(=O)(c1ccc(S)nc1)N1CCCCCC1 | inactive
65 | C[C@]12CCCC[C@@H]1CC[C@@H]1[C@@H]2CC[C@@]2(C)[C@H]1CC[C@@]2(O)CNCCO | inactive
66 | CCN1CCN(C(c2ccc(C(F)(F)F)cc2)c2ccc3cccnc3c2O)CC1 (stereo unspecified) | inactive
